tested on: VDR:RXRa (NR concentration 270 nM, RXRa partner concentration 90 nM); assay: PBM binding z-score (relative to random genomic background probes); higher = stronger binding; sequences stand for … in GC…GCGATTGACAGCGTAGAATGAAGG
Procedure: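 Protein-binding microarray (Agilent 4x180K custom design, double-stranded 60-nt probes: 5' GC cap, 34-nt variable region, 24-nt constant primer region; full probe sequence given). Purified or IVT nuclear receptor:RXRα heterodimers (3:1 NR:RXRα, mostly 270:90 nM) or homodimers were incubated for 1 h in PBS with 2% milk and no ligand, then detected with Alexa488 antibodies. Fluorescence from o1-orientation probes (~5 replicates averaged) was converted to z-scores against 500 random hg19 background probes. Variable regions are seed direct-repeat (DR0–DR5) sites, all their single-nucleotide variants and half-site ablations.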

Row | Sequence | PBM binding z-score
1 | TAGCCTAGGTCATGCGGGCCATTATAGTGTCGGC | 4.09
2 | CGTCCAAGGTCAAGGTCAGTGTAAGAGACTCGAA | 4.67
3 | CCAGACAGGTGAGAAGATAACTCAGCCTCGATTA | 0.035
4 | CAAACTAGGTCAAGGTCAAAGGCGGTTTGTGCCA | 4.87
5 | GATGCAGGGTCAAGGCCAGAGTACGCGTATTGAT | 4.21
6 | AGTTAAAGTTCACTAGGTAACGTAAGATTCAGCT | 3.64
7 | CCTCGGAGGACAACAGGAGGTCAGTGCTGCCAGA | 1.59
8 | ATAAGTAGGTTACATCCGGGTCATTCAGGCTATG | 4.06
9 | TCTCGGAGGACACGAAAGTTCAGAGCTCGACATC | 2.25
10 | TAGCCTACGTCATGCGGGCCAGTATAGTGTCGGC | -0.879
11 | ACTCGGAGGACAAAGGCCAGAGCTACGCCAGTGA | -0.667
12 | AATACAGCGTCATCGTAGGCCAGAGTACGCACAG | -0.373
13 | ACTTACGGGTCAACCAGGTTATAGCACGCGTATA | 6.72
14 | TCATATAGGTAATACAGGTGAACGTCGGCATCTA | 1.18
15 | GCGACTGGGACATCAGCAGGTTACCATAACTTAA | -0.302
16 | CGTCAAAGTTCAAGGTACCGTAACAGAAAGCAGC | 3.76
17 | GCTGCTAGGTGAGGTTGGTCAGCTAACGGGTACG | -0.472
18 | CGAACTAGGTGAAGGACAGTGAATCTCCGCACGC | -0.403
19 | CCTCGGAGGACAACAGGAGGTCTGAGCTGCCAGA | -0.681
20 | TTACCAACGTGAAGGTCGTTGATCCCTCTGTAGA | 1.09

Row | Sequence | PBM binding z-score
21 | ATCTCAAGGTAACCAAGTTCAGTGAATGCCGAAC | 5.03
22 | TCTCGGAGGACCCGAAGGTCAGAGCTTTCCAGAG | 0.636
23 | TAGCCTAGGTTAGATCGGGCCAGTATACGCTATA | -0.4
24 | ACTCGGAGGACAAAAGTCAGAGCTACGCCAGTGA | -0.553
25 | ACTCTTAGTTGAGACGAGGGCAACCGATAGGTTG | 0.492
26 | CCGACTGGGGCAAAGGTTACCGTACTCAGTACGA | 1.39
27 | CCTACTGTGCCACGAAAGGTCATTGATTCAGTGA | 4.38
28 | TGAATGAGGATATAAGATCAGGGAACGTTGCAAA | -0.113
29 | GGAACGAGGGTAAAGTTGATAGCATCTGTCGACG | 0.137
30 | GCTAGCAGGCCATTTGGGTCACTCAGTGACGGGC | 0.711
31 | CTACCAAGGTGAATAAGGTCGTTGATTACTATTC | 5.52
32 | GCGACTGGGGCATCAGCAGGTTACCACAACTTAA | -0.211
33 | GCTAGCAGGCCATTAGGGTCACTCAATGACGGGC | 4.6
34 | ACGAGTTGGTCAGCTGAGGTCACACACAATTCGG | 4.62
35 | CCGACTGGCGCAGAAAGGTTACCATACCATCCGG | 0.29
36 | CCTCGGAGGACAGAAGGTCACAGCTGTCCGCTTT | 2.64
37 | GCATATAGGTAATACAAGGTGAACGTCCGATTGT | 0.043
38 | CGACCAAGGTCATAGGAGGTCAGTGAAGACAGAT | 6.59
39 | TGAATGAGGGTATAAGATCAGGGAACGTTGCAAA | 0.217
40 | TCGAGTAGGTTAGGGACATTCAGAATGGCGTCGA | -0.0636

Source: the supplement of paper PMC6555819
